Screening results: PubChem, National Center for Advancing Translational Sciences (NCATS)
Hits are enriched below; roughly 2.8% of the tested compounds scored in any of these assays.
Pol beta inh: inhibitors of human DNA polymerase beta. Pol beta primer extension/strand displacement, fluorescence kinetic. Potency, µM (doses to about 114 µM), actives largely listed as inhibitors. actives 1.3% (n = 340,000)
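Reaction started by 50 nM substrate onto compound-treated Pol beta (10 nM, 15 min preincubation, room temperature); plates read at 0 min and 10 min. Normalized concentration-effect data fitted by four-parameter Hill equation.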
Pol iota inh: blocks human DNA polymerase iota activity; Q9UNA4; Pol iota fluorescent replication assay, 10 min; Potency, µM (series often up to 115 µM), actives largely listed as inhibitors; actives 1% (n = 390,000); AID 588590
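Fluorescent replication assay read twice, at 0 min and 10 min after adding 50 nM (final) substrate. Enzyme (10 nM) and compounds were first incubated 15 min at room temperature; enzyme-free buffer wells were negative controls.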
PI5P4K alpha inh: inhibitors of human PI5P4K alpha. P48426. actives 1.2% (n = 330,000). PI5P4Kalpha enzyme, ADP-Glo luminescence, 60 min; stronger effect = lower value. max response, %. AID 652105; active = max response of -50% or lower; inconclusive = between -30% and -50%; inactive = -30% or higher; note: value at the top dose of about 77 µM
Target sequence (P48426 whole entry, looked up): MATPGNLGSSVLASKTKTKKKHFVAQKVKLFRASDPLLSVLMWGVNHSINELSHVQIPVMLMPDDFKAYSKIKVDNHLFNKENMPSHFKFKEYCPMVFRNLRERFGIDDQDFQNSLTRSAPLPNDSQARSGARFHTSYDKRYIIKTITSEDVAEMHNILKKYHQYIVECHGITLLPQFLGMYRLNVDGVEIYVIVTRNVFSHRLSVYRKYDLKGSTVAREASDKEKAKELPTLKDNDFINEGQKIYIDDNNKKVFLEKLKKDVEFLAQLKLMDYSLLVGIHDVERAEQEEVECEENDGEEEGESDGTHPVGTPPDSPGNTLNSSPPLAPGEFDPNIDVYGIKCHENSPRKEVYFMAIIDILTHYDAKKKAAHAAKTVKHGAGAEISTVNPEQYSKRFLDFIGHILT
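Reactions run in 0.038 M HEPES pH 7.4, 0.28 mM EGTA, 0.1% CHAPS and 5% DMSO, with PI5P4Kalpha, substrate, compound and 5 microM ATP final, one hour at room temperature. Readout is ADP-Glo luminescence.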
Pol kappa inh: blocks human DNA polymerase kappa activity | Q9UBT6 | purified Pol kappa, fluorescent DNA synthesis assay, 10 min | Potency, µM (titrated, usually from 107 µM), actives largely listed as inhibitors | actives 0.53% (n = 400,000)
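10 nM Pol kappa was preincubated with compounds for 15 min at room temperature. Reaction started with 50 nM (final) substrate. Fluorescence read kinetically at 0 and 10 min.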
PI4K2A block: blocks human PI4K2A kinase activity. Q9BTU6. activity change, negative = inhibition, % at 76.9 µM. actives 0.13% (n = 420,000). AID 1346378. purified PI4K2A, ADP-Glo luminescence, 1 h; stronger effect = lower value; in the data active = activity change below about -50%; inconclusive = mostly about -30% to -49%
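In this quantitative HTS, ADP production by PI4K2A was quantified luminescently after 1 h at ambient temperature; 100 microM adenosine served as plate-quality control.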
POLH inh: blocks human DNA polymerase eta activity | actives 1.2% (n = 390,000) | Q9Y253 | recombinant Pol eta, fluorescent DNA replication assay | Potency, µM (top dose mostly 114 µM), most hits filed as inhibitors
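Pol eta (10 nM) was preincubated with compounds for 15 min at room temperature, after which fluorescent replication substrate (50 nM final) was added to start the reaction. Fluorescence was read kinetically at 0 and 10 min.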
A number is an active result; - = inactive; ? = inconclusive; . = no result given; ! = not active in a repeat. Unless noted, calls come from the whole dose curve; as a rule, active = well fitted inhibition curve with a large enough effect; inconclusive = small, poorly fitted or top-dose-only effect, or another doubt; inactive = no such curve, though single readings can be large or run the other way.

SMILES	Pol beta inh	Pol iota inh	PI5P4K alpha inh	Pol kappa inh	PI4K2A block	POLH inh
O=C(NC1CCCCN(Cc2cccc(C(F)(F)F)c2)C1=O)C1C2CC3CC(C2)CC1C3 (stereo not drawn)	.	.	.	.	-	.
CCC1=NN2C(=N)/C(=C\c3ccc(OCCOc4ccccc4)c(OC)c3)C(=O)N=C2S1	-	.	.	.	.	.
CNc1nc(-c2ccccc2)[n+](-c2ccc(C)cc2)s1	-	-	-99	-	-	-
C#CCOCCOCCOCCNc1nc(N2CCN(C(=O)C(Cc3ccc(O)cc3)n3cc(C(N)CC(C)C)nn3)CC2)nc(N2CCN(C(=O)C(Cc3cc4ccccc4[nH]3)n3cc(C(N)Cc4ccc(O)cc4)nn3)CC2)n1 (stereo not drawn)	35µM	.	.	.	.	.
O=C(Nc1ccncc1)Nc1cccc(Cl)c1	-	-	-	-	-	-
C=CC[n+]1c(/C=C2\C=Cc3cc(C)ccc3N2CC)ccc2ccccc21	31.6µM	?	-	?	-	?
c1cncc(CNc2ncnc3ccc(-c4ccoc4)cc23)c1	.	-	.	?	-	-
O=C(Nc1ccc(C2=NCCN2)cc1)c1ccc(C(=O)Nc2ccc(C3=NCCN3)cc2)c(Cl)c1	0.891µM	?	-	?	-	-
COC(=O)CN1C(=O)[C@@H]2[C@H](C1=O)[C@@H]1CC(C(=O)OC)=C[C@@H](C(=O)OC)C3C1=C(C(=O)[C@@]3(C)NC(=O)c1ccccc1)[C@@H]2C (stereo partly drawn)	.	-	.	-	.	.
COc1ccc(OC)c(-n2c(C)nc3cc(C(=O)O)ccc32)c1	-	-	-	-	-	79.4µM
COc1ccc(NC(=O)Cn2c(SCc3ccc(F)cc3)nc3cccnc32)c(OC)c1	-	-	.	-	-	-
Nc1c(Cl)cc(/C=C2\C=Cc3ccccc32)cc1Cl	.	-	.	-	.	.
Cc1cc(O)c(C(C)C)cc1N=Nc1ccccc1C(=O)O	-	-	-57	-	-	-
O=C(CSc1ccsc1[N+](=O)[O-])N1CCCCCC1	?	?	-	-	-	-
CC1=C(C(=O)OCc2ccccc2)C(c2cccs2)NC(=O)N1CCCC(=O)O (stereo not drawn)	?	?	-66	-	-	-
COCCCNC(=O)c1cc2cc(S(=O)(=O)N3CCCCC3)ccc2n1C	-	-	.	-	-	-
CC[N+]1(C)CCC(O)(/C=C/c2ccccc2)C(C(=O)/C=C/c2ccccc2)C1 (stereo not drawn)	.	?	-	-	-	?
COC/C=C/C1=CC2=CC(=O)C(C)(OC(=O)c3cnc4ccccc4n3)C(=O)C2=CN1c1ccc(OC)cc1 (stereo not drawn)	.	?	-	-	-	?
CCOC(=O)CSc1nc2sc(C(=O)O)c(C)c2c(=O)[nH]1	-	-	-76	-	-	-
O=C(N/N=C/C(Cl)=C/c1ccc([N+](=O)[O-])cc1)C(=O)Nc1cccc(C(=O)O)c1	?	?	-	-	-	50µM
Cc1cccc(Nc2sc(C(=O)c3cc4cc(Cl)ccc4o3)c(N)c2C#N)c1	10µM	-	-	-	-	?
CN(C)c1ccc(/C=C/c2ccnc3ccccc23)cc1	.	-	.	-	.	.
CCN(CC)c1ccc(/C=C/c2cccc[n+]2C)c(OC)c1	50.1µM	-	?	-	-	-
O=C(N/N=C/c1ccc2c(c1)OCO2)c1cc(-c2ccccc2)nc2ccccc12	-	-	-	-	-	-
CC1=NN(c2ccccc2)C(=O)/C1=C\C=C\c1ccccc1	?	?	-	-	-	79.4µM
SMILES	Pol beta inh	Pol iota inh	PI5P4K alpha inh	Pol kappa inh	PI4K2A block	POLH inh
Cc1cccc(NC(=O)CSc2nc(NS(=O)(=O)c3ccccc3)cc(=O)[nH]2)c1	31.6µM	?	-	-	-	-
CCCCNS(=O)(=O)c1ccc2nc(SCC(=O)c3ccc(C#N)cc3)[nH]c2c1	39.8µM	-	-	-	-	?
Nc1ccc(C#Cc2ccccc2)cc1	-	-	-	-	-	-
COc1ccc(/C=C2\C(=O)ON=C2c2ccccc2)cc1	-	?	-52.8	-	-	-
O=C(CC1N=C2c3ccccc3N=C(SCc3ccc(F)cc3)N2C1=O)NCc1ccco1 (stereo not drawn)	50µM	-	-	-	-	-
COCC(=O)N1C[C@@H](C)[C@@H](OC)CN(C)C(=O)c2ccc(NC(=O)c3cnccn3)cc2OC[C@H]1C	.	.	-	.	-	.
CS(=O)(=O)C1=NSC2=NC(=O)/C(=C\c3ccc(-c4ccccc4)o3)C(=N)N21	-	.	.	.	.	.
O=C1NN(c2ccccc2)C(=O)/C1=C\c1cccc(OC(=O)c2cccs2)c1	28.2µM	?	?	-	-	28.2µM
